Assay outcomes deposited in PubChem BioAssay by National Center for Advancing Translational Sciences (NCATS).
Vaccinia mCherry – inhibitors of vaccinia virus infection (mCherry reporter signal). Potency, µM (highest dose often 36.5 µM), actives largely listed as inhibitors. AID 720579. 310,000 tested, 0.63% active. Vaccinia virus mCherry reporter infection, fluorescence; calls by dose curve; tested in A549 cells; further: nearly all actives have a fitted effect of over 35% in size
FMDV antiviral – blocks foot and mouth disease virus. FMDV antiviral cell-based qHTS. Potency, µM (top dose mostly 57.9 µM), hits mostly inhibitors. 410,000 tested, 1.2% active. AID 1159524; calls by dose curve; tested in HEK293T cells; further: read-out not given here; nearly all actives have a fitted effect of over 45% in size
Vaccinia Venus – inhibitors of vaccinia virus (Venus reporter); AID 720580; Vaccinia virus Venus reporter expression, fluorescence; Potency, µM (top dose mostly 36.5 µM), most hits filed as inhibitors; 330,000 tested, 0.46% active; calls by dose curve; tested in A549 cells; further: nearly all actives have a fitted effect of over 30% in size
FBPA Giardia inh – blocks Giardia fructose-bisphosphate aldolase activity | purified Giardia FBPA | Potency, µM (titrated, usually from 59.6 µM), hits mostly inhibitors | 290,000 tested, 0.71% active | AID 2451 | A8B2U2; active means well fitted inhibition curve with a large enough effect; inconclusive means small, poorly fitted or top-dose-only effect, or effect the other way; further: nearly all actives have a fitted effect of over 55% in size
Target sequence (A8B2U2 whole entry, looked up): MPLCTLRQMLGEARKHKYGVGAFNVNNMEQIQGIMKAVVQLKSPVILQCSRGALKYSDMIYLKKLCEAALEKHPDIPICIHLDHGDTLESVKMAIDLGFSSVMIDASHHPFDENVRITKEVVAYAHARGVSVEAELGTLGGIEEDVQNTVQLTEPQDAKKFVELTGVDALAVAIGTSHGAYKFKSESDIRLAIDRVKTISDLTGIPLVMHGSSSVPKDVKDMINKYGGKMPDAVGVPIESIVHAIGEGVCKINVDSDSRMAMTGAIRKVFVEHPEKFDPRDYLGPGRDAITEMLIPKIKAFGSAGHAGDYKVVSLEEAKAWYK
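Giardia FBPA (40 nM reagent) was preincubated 10 min at RT with compound (up to 57.5 uM final), then substrate plus GAPDH/TPI/NAD/arsenate coupling system with diaphorase/resazurin was added; resorufin fluorescence (525/598 nm) was read after 20 min.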
Hits are given with their value; i = inactive; ? = inconclusive; nt = not tested or not shown; [ ] = remark or other dose. Hits are enriched below; roughly 2.2% of the tested compounds scored in any of these assays.

SMILES | Vaccinia mCherry | FMDV antiviral | Vaccinia Venus | FBPA Giardia inh
CCC(=O)OCOc1ccc(/C=C2/CCC(CN(C)C)C2=O)cc1 (configuration not stated) | i | 31.6µM | i | nt
Cc1ccc(CC(Cc2nc3ccccc3[nH]2)c2nc3ccccc3[nH]2)cc1 (configuration not stated) | nt | nt | nt | i
COc1cccc(CNC(=O)c2c(OC)cc(=O)n3c2CCN(C(=O)c2ccoc2C)CC3)c1 | i | i | i | nt
CN(C)c1nc(N/N=C/c2ccccc2O)nc(Nc2ccc(F)cc2)n1 | 7.94µM | ? | ? | ?
Cc1ccc(S(=O)(=O)N2CCN(c3ncnc4sccc34)CC2)cc1C | ? | 11.2µM | ? | nt
CCCCc1nc2c(c3c1C[C@H](C)OC3)CN(C(=O)NCCc1c[nH]c3ccccc13)CC2 | nt | nt | nt | i[12.9 µM]
O=C(Nc1ccc(N2CCCCC2)cc1)c1ccccn1 | i | 2.82µM | i | i
CCOc1ccc(S(=O)(=O)N(CC)CC)cc1NS(=O)(=O)c1ccc(F)c(F)c1F | 4µM | i | 4.5µM | i
O=C(/C=C/c1ccc(Cl)cc1Cl)N1CCN(c2ccc([N+](=O)[O-])c(N3CCOCC3)c2)CC1 | i | ? | i | i
O=C1NC(=O)C(Cc2ccccc2F)(C2CCN(Cc3cccn3-c3cccnc3)CC2)N1 (configuration not stated) | i | i | i | nt
NS(=O)(=O)c1ccc(CCNC(=O)c2ccc(Cl)s2)cc1 | nt | i | nt | i
Cc1cc(C(=O)CSc2nnc(-c3cccs3)o2)c(C)n1-c1ccccc1 | nt | 11µM | nt | ?
O=C(O)c1cccc(S(=O)(=O)Nc2ccc3[nH]c(=O)[nH]c3c2)c1 | i | i | i | ?
Cc1ccccc1OCC(O)Cn1c2ccccc2c2ccccc21 (configuration not stated) | i | nt | i | i
O=c1c2c3c(sc2ncn1/N=C/c1ccc([N+](=O)[O-])o1)CCCC3 | nt | 28µM | i | i
CC1(C)N=C(N)N=C(N)N1c1ccc(OCCCOc2ccccc2)c(Cl)c1 | ? | ? | ? | i
Cc1sc2ncnc(N3CCC(C(=O)N(C)CC(=O)Nc4cccc(F)c4)CC3)c2c1C | ? | 17.8µM | ? | nt
C(=Nc1cccnc1)c1ccnc2ccccc12 | i | nt | i | nt
Cc1cccc(NC(=O)c2cc(-c3ccccn3)nc3ccccc23)c1C | i | 14µM | i | i
O=c1c2ccccc2c(-c2ccc(O)cc2)nn1-c1cccc(C(F)(F)F)c1 | ? | 39.8µM | 11.2µM | i
Cc1ccc(-c2csc(NC(=O)c3cccc(S(=O)(=O)N4CCN(C)CC4)c3)n2)cc1 | i | 12.6µM | i | i
Cc1ccc(NC(=S)Nc2cccc3cnccc23)c(C)c1 | i | ? | i | ?
O=C(/C=C/c1ccccc1Cl)c1ccc(O)cc1 | ? | i | i | i
O=[N+]([O-])c1ccc(/C=N/n2cnc3ccccc32)s1 | 5.01µM | i | 6.31µM | i
COc1ccc(N2C(=O)CC(Cc3ccccc3)C2=O)cc1 (configuration not stated) | nt | i | nt | i
SMILES | Vaccinia mCherry | FMDV antiviral | Vaccinia Venus | FBPA Giardia inh
Cc1c(NC(=S)N/N=C/c2ccc(Br)cc2)c(=O)n(-c2ccccc2)n1C | i | i | i | i
Cc1c(C#N)c(N)nc2c3c(sc12)NC(=O)CC3c1ccc(Cl)cc1 (configuration not stated) | ? | 22.4µM | ? | i
COC(=O)c1cc(=O)n(CCc2ccc(OC)c(OC)c2)c(=Nc2ccc(F)c(Cl)c2)s1 | i | 28.2µM | i | i
CCOc1ccc(S(=O)(=O)Nc2cc(SCC(=O)O)c(O)c3ccccc23)cc1 | nt | ? | nt | 6.3µM
COc1ccc2c(c1)CCc1c(C(=O)Nc3c(C)nn(Cc4ccccc4)c3C)noc1-2 | ? | 28.2µM | ? | i
CC1COCC(C)N1C1=C(Cl)C(=O)c2ccccc2C1=O (configuration not stated) | i | 40µM | i | nt
Cc1cc(C)cc(CC(Cc2nc3ccccc3[nH]2)c2nc3ccccc3[nH]2)c1 (configuration not stated) | i[1.46 µM] | ? | 14µM | i
Cc1ccc(CN(Cc2cc3cc(C)ccc3[nH]c2=O)Cc2nnnn2Cc2ccccc2)cc1 | i | nt | i | nt
COCc1nc2cccnc2n1C1CCN(S(=O)(=O)N(C)C)CC1 | i | i | i | nt
CCOc1cc(/C=C2/C(=O)ON=C2C)ccc1O | nt | i | nt | i
CCCCc1c(C)nc2c(-c3ccc(Cl)cc3)c(C)[nH]n2c1=O | 11.2µM | i | ? | nt
COc1cc2nc(N3CCN(C)CC3)nc(NC(C)C)c2cc1OC | i | nt | i | nt
OC[C@H]1O[C@@H](n2cnc3cncnc32)[C@H](O)[C@@H]1O | 12.6µM | i | ? | i
O=C(N/N=C(\Cc1ncc[nH]1)c1ccccc1)c1ccncc1 | 10µM | i | ? | ?
O=C(CCl)c1ccc(Cc2ncc(C(F)(F)F)cc2Cl)s1 | nt | 25.1µM | i | i
COc1ccc(/C=C2\C(=O)ON=C2c2ccccc2)cc1 | i | 35µM | i | i
Cc1cc(C(=O)COC(=O)c2ccccc2O)c(C)n1Cc1cccs1 | nt | 28µM | nt | i
CCOc1cccc(/C=N/NC(=S)Nc2ccccc2[N+](=O)[O-])c1O | nt | 1.78µM | nt | i
CCn1c(-c2ccccc2F)nc2cc(NC(C)=O)cc(C(=O)NCc3ncc(C)[nH]3)c21 | i | i | i | nt
COc1ccc(-c2cn(-c3ccccc3)nc2CO)cc1 | i | i | i | i
COc1ccc(/C=C/C(=O)c2cc(F)ccc2OC(=O)c2ccc(OC)c(OC)c2)cc1OC | nt | ? | nt | i
CCCCCCn1c(N2CCCC2)nc2c1c(=O)n(C)c(=O)n2C | i | 28µM | i | i
COC(=O)[C@@H]1CCCN1Cc1ccc2c(c1)CN(Cc1ccc3c(c1)CCCN3C)CCO2 | i | i | i | nt
COc1ccc(N2C(=O)/C(=C/c3ccc(OC)c(OC)c3)C(=O)NC2=S)cc1 | nt | i | nt | ?
COC(=O)c1c(OCc2ccccn2)cc(=O)n2c1CCN(Cc1ccc3c(c1)CCCN3C)CC2 | i | i | i | nt
SMILES | Vaccinia mCherry | FMDV antiviral | Vaccinia Venus | FBPA Giardia inh
O=C(OCn1ncc(Br)c(Br)c1=O)c1ccccc1Cl | ? | 14.1µM | ? | i
Cc1cc(C(=O)COc2ccccc2C(N)=O)c(C)n1CC1CCCO1 (configuration not stated) | i | 28µM | i | i
C=C1C=C(C(F)F)n2ncc(C(=O)NCc3ccccc3)c2N1 | i | nt | i | nt
COc1cc(NC(=O)c2cccc(C)c2)ccc1NC(=O)c1cc2ccccc2o1 | ? | i | 8.91µM | i
Nc1nc(Cl)nc2c1ncn2C1CC(O)C(CO)O1 (configuration not stated) | 2.51µM | i | ? | nt
Cc1c(C(=O)N2CCCC2)sc2ncnc(NCCc3ccccn3)c12 | i | i | i | nt
Cc1ccc(-c2csc(=Nc3ccccc3)n2CCCO)cc1 | i | 31.6µM | i | nt
CCCC[C@@H](C=O)NC(=O)[C@H](CC(C)C)NC(=O)OCc1ccccc1 | i | i | i | nt
O=C(CCCC[C@@H]1SC[C@H]2NC(=O)N[C@H]12)Nc1ccc(C(=O)O)cc1 | nt | nt | nt | i
OC[C@H]1O[C@@H](n2cnc3c(NCc4ccco4)ncnc32)[C@H](O)[C@@H]1O | 10µM | i | ? | i
